Laboratory results reported in the supplement of paper PMC13380429.
Unmarked numbers belong to inactive results.

These molecules were tested on Vero E6 infected with SARS-CoV-2 (assay: inhibition of SARS-CoV-2 cytopathic effect; higher = more antiviral protection, active = above 15). Details: 1 nM; 48 h.

SMILES | inhibition of SARS-CoV-2 cytopathic effect [%]
NS(=O)(=O)c1cc(C(=O)O)c(NCc2ccco2)cc1Cl [furosemide] | -1.05
CCN1CCCC(OC(=O)C(c2ccccc2)c2ccccc2)C1 (stereo not given) [piperidolate] | -8.23
N=C(N)S/C=C\C(=O)O | 1.98
c1ccc(N2CCN(CCCOc3ccc4c(c3)OCO4)CC2)cc1 | -0.84
COc1cc(NC(=O)c2ccc(-c3ccc(Cl)cc3)o2)cc(OC)c1 | 1.92
CC(C)(C)c1cc(NC(=O)Nc2ccc(-c3cn4c(n3)sc3cc(OCCN5CCOCC5)ccc34)cc2)no1 [quizartinib] | -1.91
Cc1ccc(S(=O)(=O)Nc2ccc3c(c2)c(C(=O)C(F)(F)F)cn3CC(=O)N[C@@H](CC(C)C)C(=O)O)cc1 | 0.38
CCCCN(CCCC)CC(O)c1cc(Cl)cc2c1-c1ccc(Cl)cc1/C2=C/c1ccc(Cl)cc1 (stereo not given) [lumefantrine] | -1.1
NCCNc1ccc(NCCN)c2c1C(=O)c1ccncc1C2=O [pixantrone] | -1.68
CCOC(=O)c1ccc(O)cc1 [ethyl-paraben] | 0.82
N=C(N)SCCc1c[nH]cn1 [imetit] | -0.58
CN[C@@H]1[C@@H](O)[C@@H](O[C@@H]2[C@@H](O)[C@H](O[C@H]3OC(CN)=CC[C@H]3N)[C@@H](N)C[C@H]2N)OC[C@]1(C)O [Sisomicin (sulfate)] | 0.02
CO[C@@H]1[C@H](O)[C@@H](CO)O[C@H]1n1cnc2c(NC3CCCCC3)ncnc21 | -0.97
NC(=O)[C@H]1CCS[C@@H]2C[C@]3(CCCN3C(=O)Cc3ccc(NC(=O)COc4ccc(Cl)cc4Cl)cc3)C(=O)N12 | 0.49
CN(C)CCCCSC(=N)N | -2.5
C/C(=N\NC(=N)N)c1cc(NC(=O)CCCCCCCCC(=O)Nc2cc(/C(C)=N/NC(=N)N)cc(/C(C)=N/NC(=N)N)c2)cc(/C(C)=N/NC(=N)N)c1 [semapimod] | 1.18
C[C@]12CCC(=O)C=C1[C@@H]1C[C@@H]1[C@H]1[C@@H]3[C@@H]4C[C@@H]4[C@@]4(CCC(=O)O4)[C@@]3(C)CC[C@@H]12 [drospirenone] | -10.6
CC(=O)N1N=C(c2ccc(N)cc2)c2cc3c(cc2C[C@H]1C)OCO3 [talampanel] | -0.4
O=C(O)C(=O)c1cn(Cc2ccccc2)c2ccc(-c3ccc(OC(F)(F)F)cc3)cc12 [tiplaxtinin] | 2.16
OCCn1cc(-c2ccc3c(c2)CC/C3=N\O)c(-c2ccncc2)n1 | 8.04

SMILES | inhibition of SARS-CoV-2 cytopathic effect [%]
O=C(O)c1ccc(-n2nc(-c3ccccc3O)nc2-c2ccccc2O)cc1 [deferasirox] | -0.67
CC(C)CCC[C@@H](C)[C@H]1CC[C@H]2[C@@H]3CCC4=CC(=NO)CC[C@]4(C)[C@H]3CC[C@]12C [olesoxime] | -0.01
Oc1ccc2c(c1)CC[C@H](c1ccccc1)[C@@H]2c1ccc(OCCN2CCCC2)cc1 [lasofoxifene] | -1.63
Cc1cc(O)c2c(c1)C(=O)c1cc(O)cc(O)c1C2=O [emodin] | -1.74
CN1CCC(=C2c3ccccc3CCn3c(C=O)cnc32)CC1 [alcaftadine] | -1.5
C[C@@H]1C/C=C/C=C/C=C/C=C/[C@H](O[C@@H]2O[C@H](C)[C@@H](O)[C@H](N)[C@@H]2O)C[C@@H]2O[C@](O)(C[C@@H](O)C[C@H]3O[C@@H]3/C=C/C(=O)O1)C[C@H](O)[C@H]2C(=O)O [natamycin] | 2.57
CC[C@]1(O)C[C@@H]2CN(CCc3c([nH]c4ccccc34)[C@@](C(=O)OC)(c3cc4c(cc3OC)N(C)[C@H]3[C@@](O)(C(=O)OC)[C@H](OC(C)=O)[C@]5(CC)C=CCN6CC[C@]43[C@@H]65)C2)C1 [Vinblastine (sulfate)] | -0.48
CC(C(=O)O)c1ccc(N2Cc3ccccc3C2=O)cc1 (stereo not given) [indoprofen] | 0.91
NCC(=O)Nc1ccc(-n2nc(C(F)(F)F)cc2-c2ccc3c(ccc4ccccc43)c2)cc1 | -0.05
CN1Cc2c(N)cccc2C(c2ccccc2)C1 (stereo not given) [nomifensine] | 0.22
COc1ccc(-c2ccc3cc(C(=O)O)ccc3c2)cc1C12CC3CC(CC(C3)C1)C2 [adapalene] | -0.05
CC(=O)Oc1c(C)cc(OCC(O)CNC(C)C)c(C)c1C (stereo not given) [metipranolol] | -0.83
CCNC(=O)c1noc(-c2cc(C(C)C)c(O)cc2O)c1-c1ccc(CN2CCOCC2)cc1 | 0.97
Cc1c(C(=O)N2CCOc3ccc(-c4ccc(N)nc4)cc3C2)ccc(S(C)(=O)=O)c1F | -2.79
CCn1c(=O)[nH]c2cc(Cl)c(Cl)cc21 | 0.36
CC(=O)Nc1c(I)c(C(=O)O)c(I)c(N(C)C(C)=O)c1I [metrizoic-acid] | -1.11
O=C(NCCN1CCC2(CC1)C(=O)NCN2c1cccc(F)c1)c1ccc2ccccc2c1 | 0.75
CCn1cc(C(=O)O)c(=O)c2cnc(N3CCCC3)nc21 [piromidic-acid] | -0.85
CSc1cc2c(cc1C(F)(F)F)N(C(=O)Nc1cccnc1)CC2 | -0.31
COc1cc(OC)c2c(=O)[nH]c(-c3cc(C)c(OCCO)c(C)c3)nc2c1 [apabetalone] | -0.27
